Pf growth 96h: Primary qHTS for delayed death inhibitors of the malarial parasite plastid, 96 hour incubation; P. falciparum luciferase reporter growth, 96 h; Potency, µM (highest dose often 28.7 µM), inactives show at the highest dose activity change, negative = inhibition, actives largely listed as inhibitors; 6.9% of 320,000 active; AID 504834, 2011; note: potency is the fitted concentration of half-maximal effect
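Luminescence readout: decreased luciferase signal marks inhibited growth of reporter-expressing P. falciparum in infected red cells (2% hematocrit, 0.05% parasitemia final), exposed to compound two generations (96 h, 37 C, 5% CO2).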
HCMV antiviral: qHTS Assay for inhibitors of the human cytomegalovirus (HCMV). HFF cells, HCMV-luciferase reporter, 72 h; active compounds read low. activity change, negative = inhibition, % at 57.5 µM. 4.5% of 410,000 active; in the data active = activity change below about -60%; inconclusive = no clear call, values can overlap the other calls; inactive = above about -39%
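HFF cells seeded 16 h at 37C, treated with compounds, infected with luciferase-reporter HCMV at MOI 1 PFU/cell; luciferase read at 72 h post infection, normalized to buffer-only and Salinomycin controls.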
HCV inh: qHTS Assay for Inhibitors of Hepatitis C Virus (HCV); 3.4% of 340,000 active; Huh7.5.1 HCVcc-Cre infection, luciferase reporter, 44 h; Potency, µM (series often up to 41.8 µM), without a hit: top-dose activity change, negative = inhibition, actives largely listed as inhibitors; AID 651820, 2012; note: potency is the fitted concentration of half-maximal effect
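Whole-lifecycle infectious HCVcc-Cre system; cells 1,000/well, compound then virus (~0.5 moi) added 4 h after plating, 44 h culture. Luciferase read 15 sec following 15 min substrate incubation, room temp.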
Pf growth 48h: Primary qHTS for delayed death inhibitors of the malarial parasite plastid, 48 hour incubation; Potency, µM (top dose mostly 28.7 µM), for inactives: top-dose activity change, negative = inhibition, actives largely listed as inhibitors; AID 504832, 2011; 5.9% of 310,000 active; P. falciparum luciferase growth in erythrocytes, 48 h; note: potency is the fitted concentration of half-maximal effect
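First compound was added to culture medium, then infected red cells at 0.1% parasitemia and 2% hematocrit (final). After incubation at 37 C under 5% CO2, luciferase detection reagent was dispensed and light output recorded.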
An asterisk follows results filed as active; ? = inconclusive; nt = no result given; ! = repeats disagree; [ ] = remark or other dose. Compounds with a hit are over-represented: about 13% of the library has one in this group of screens. Unless noted, calls come from the whole dose curve; as a rule, active = well fitted inhibition curve with a large enough effect; inconclusive = small, poorly fitted or top-dose-only effect, or another doubt; inactive = no such curve, though single readings can be large or run the other way. % is set by controls: 0 for no effect and ±100 for the full control effect.

SMILES	Pf growth 96h	HCMV antiviral	HCV inh	Pf growth 48h
COc1ccc(OC)c(C(O)C2CCCCN2)c1 (configuration not stated)	3.3µM*	7	7%	?
C[C@@H]1CCC2[C@@H](C)C(=O)O[C@@H]3OC4(C)CCC1[C@@]23OO4 (some centres not stated)	nt	nt	7%	nt
O=C(Cc1ccc(F)cc1)N1CCC(CC2CC(c3ccc(Cl)cc3)=NO2)(C(=O)NCC2CCCCC2)CC1 (configuration not stated)	4.7µM*	-16	6%	?
COc1cccc(CNC(=O)C2CCCCN2S(=O)(=O)c2ccc(F)cc2)c1 (configuration not stated)	nt	7	nt	nt
CCc1nc2c(OCc3c(C)noc3C)cccn2c1N(C=O)Cc1ccccc1	nt	-27	nt	nt
Cc1cc(C)n(-c2nc3ccccc3nc2N2CCC(C)CC2)n1	nt	-7	-4%	9.3µM*
C/C(=N\NC(=O)c1cccc(O)c1)c1cccc(NC(=O)c2ccc(F)cc2)c1	-12%	29	?	34%
COc1ccc(CCN2CCCC(CN(C)Cc3cccc(OC)c3)C2)cc1 (configuration not stated)	?	-18	7.9µM*	?
CN(c1cccnc1)c1ncnc2[nH]ncc12	8%	0	15%	-2%
Cc1cccc(C)c1NC(=S)NCCSc1ccc(Cl)cc1	?	?	10µM*	-29%
Nc1ncn(C2C[C@H](O)[C@@H](CO)O2)c(=O)n1 (some centres not stated)	-11%	nt	nt	-3%
Cc1ccc(S(=O)(=O)N2CCCN(S(=O)(=O)c3ccc4ccccc4c3)CC2)cc1	10µM*	-32	?	?
Cc1cccc(C(=O)N2CCN(c3ncnc4c3cnn4-c3ccccc3)CC2)c1	-15%	8	?	9.3µM*
Cc1cc(NC(=O)COC(=O)C2COc3ccccc3O2)no1 (configuration not stated)	10µM*	23	0%	38%
CC(=O)Nc1c(Br)cc2c(c1Br)Cc1cc(Br)ccc1-2	nt	17	?	nt
CCN(C(=O)c1cnc(N2CCOCC2)c2ccccc12)c1cc(C)ccc1C	nt	0	nt	nt
O=C(CCS(=O)(=O)c1cc2c(cc1Cl)NC(=O)CO2)NCCc1ccccc1	?	-104*!	0%	1%
COCCNC(=S)N(C)[C@H]1C[C@H]2c3[nH]c4c(-c5ccc6c(c5)OCO6)cccc4c3CCN2C(=O)[C@H]1[C@H](C)O	nt	-13	nt	nt
COc1cc(NC(=O)CN2C(=O)COc3ccc(S(=O)(=O)NC4CCCC4)cc32)cc(OC)c1	nt	10	nt	nt
Cc1ccc(C(=O)Nc2ccccc2C(=O)N2CCCCC2C)cc1 (configuration not stated)	12µM*	42	-9%	-16%
CC(C)Oc1ccc(CNC(=O)C2CCN(Cc3cc4ccccc4n3Cc3ccccc3)CC2)cc1	nt	4	nt	nt
Cc1cccc(CCNC(=O)c2cc3ccccn3n2)c1	nt	65	nt	nt
CCOP(=S)(OCC)SCC(=O)NC(C)(CC)C(=O)O (configuration not stated)	7.4µM*	39	12%	nt
Cc1ccc(NC(=O)c2c(C)cc(C)nc2SCC(=O)Nc2ccc(Br)cc2)cc1	nt	-16	nt	nt
Cc1cc(C)n(-c2nc3ccccc3nc2N2CCN(C(=O)c3ccc(F)cc3)CC2)n1	nt	-80*	-1%	?
SMILES	Pf growth 96h	HCMV antiviral	HCV inh	Pf growth 48h
CCOc1ccc(-c2cn3nc(CC(C)C)sc3n2)cc1	nt	45	nt	nt
CCC(=O)N1c2ccc(S(=O)(=O)N3CCC(C)CC3)cc2CC1C (configuration not stated)	nt	25	nt	nt
CCc1ccc(CNC(=O)CCCN2C(=O)c3cccnc3Oc3ccc(Cl)cc32)cc1	nt	0	nt	nt
Cc1ccc(C(CC(=O)Nc2cc(C)cc(C)c2)N2Cc3ccccc3C2=O)cc1 (configuration not stated)	nt	-9	nt	nt
CC1(C(=O)NC2CCN(Cc3ccccc3)CC2)CCN1Cc1ccc2ccccc2c1 (configuration not stated)	nt	-67*	nt	nt
C1=C(c2cccc3ccccc23)N2CCN=C2S1	13µM*	40	?	?
CCN(C(=O)CN1CC=C(c2ccccc2)CC1)c1c(N)n(Cc2ccccc2)c(=O)[nH]c1=O	?	-62*	-8%	-13%
O=C(Nc1cccnc1)c1ccc(F)cc1	9%	-30	6%	18%
COc1ccc(-c2noc(COc3cc(C)c(Br)c(C)c3)n2)cc1OC	nt	6	nt	nt
O=C1C2CCCCN2C(=O)N1CCCCN1CCN(c2ccccc2Oc2ccccc2)CC1 (configuration not stated)	?	45	-20%	?
N#C/C(=N\Nc1ccc(Cl)cc1)C(=O)c1ccccc1	nt	-99*	22µM*	8%
Cc1cccc(NC(=S)N(CCc2nc3cc(C)c(C)cc3[nH]2)Cc2cccnc2)c1	-5%	-23	3%	?
COc1ccc2oc(=O)c(C(=O)Nc3ccc(C(=O)O)cc3)cc2c1	nt	18	nt	nt
CCOC(=O)Cn1c(=O)n(Cc2ccc(C)cc2)c(=O)c2cccnc21	?	0	0.79µM*	-3%
Cc1cc(N2CCN(c3ccc(F)cc3)CC2)n2nc(-c3ccc(Cl)cc3)nc2n1	nt	11	nt	nt
CC(NC(=O)c1cccc(N2CCCC2=O)c1)c1ccc2c(c1)OCCO2 (configuration not stated)	12µM*	-9	3%	?
CCc1nc2nc(C)cc(Nc3ccc(Br)cc3F)n2n1	nt	-25	nt	nt
CC(C)(C)NCC(O)COc1ccccc1C(C)(C)C (configuration not stated)	?	6	?	4.7µM*
CCN(C(=O)c1ccc(=O)n(C)n1)c1c(N)n(Cc2ccccc2)c(=O)[nH]c1=O	nt	-77*	-15%	nt
CC(=O)c1ccc(N2CCN(c3ncnc4c3cnn4C)CC2)cc1	nt	13	nt	nt
Oc1[nH]c(N=C2N=c3ccccc3=N2)c2ccccc12	2.3µM*	-97*	-26%	-51%
Cc1c(C(=O)Nc2cc(F)cc(F)c2)cnn1-c1ccccc1	26%	43	11µM*	62%
COc1ccc2nc(SCC(=O)NCC3CCCO3)c(C#N)cc2c1 (configuration not stated)	2.1µM*	126	-17%	0%
Cc1ccccc1-c1cc(C(=O)Nc2sc(C)c(C)c2C(N)=O)c2ccccc2n1	nt	-23	4.5µM*	?
